Records with an inconclusive call do not appear. The source made the active and inactive calls. Calls come from the whole dose curve; as a rule, active = well fitted cell-killing curve with a large enough effect; inconclusive = small, poorly fitted or top-dose-only effect; inactive = flat fitted curve, though single readings scatter.

The nature of the assay: HBEC Cell Viability Secondary Assay for qHTS Assay for Epigenetic Modulators. To be noted: HBEC normal bronchial cells viability, ATP luminescence, 72 h. The source says:
NIH Molecular Libraries Screening Centers Network [MLSCN] NIH Chemical Genomics Center [NCGC] MLSCN Grant: 1 X01 MH079860-01 Assay Provider: Elisabeth D. Martinez, University of Texas SW Medical Center NCGC Assay Overview: This secondary assay characterizes selected actives identified in the qHTS of the Locus Derepression (LDR) assay (PubChem AID 1865). The LDR assay detects the derepression of a GFP reporter that is stably integrated in a region of the genome of murine c127i mammary cells that is presumably silenced. Compounds that cause derepression of the locus to express GFP are identified by enumerating GFP positive cells using a laser-scanning microplate cytometer. […] Cell viability was measured using a luminescence-based detection reagent that measures cellular ATP levels.
NCGC Assay Protocol Summary HBEC cells were seeded at 125 cells/5 uL/well in white, solid bottom, 1536 well plates (Greiner). […] Plates were incubated 72 hours at 37deg C and 5% CO2, then 3.5 uL/well CellTiter-Glo(R) (Promega) detection reagent was added, plates were incubated at ambient temperature for 10 minutes and luminescence was measured by a ViewLux (Perkin Elmer) reader. […] A quantitative high-throughput screen identifies potential epigenetic modulators of gene expression. […] A quantitative high-throughput screen identifies potential epigenetic modulators of gene expression. […]
Background: In qHTS, concentration-response curves come from the screen itself.

Regarding `COc1ccc(OC)c(N2C(=O)NC(=O)/C(=C\c3ccc([N+](=O)[O-])s3)C2=O)c1`, the Potency is 28.1 µM (active). As for `O=C1NC(=O)N(CCc2ccc(F)cc2)C(=O)/C1=C/C=C/c1ccccc1`, the figure is 7.91 µM (active).
